For test [1], the target named is Gonadotropin-releasing hormone receptor (Homo sapiens) (UniProt P30968). Nature of the test: Human gonadotropin-releasing hormone receptor (GnRHR) small molecule agonists, calcium flux assay in GnRHR-HEK293 cells (AID 1920063). Further: nearly all actives have a fitted effect of over 35% in size. An outline of the steps:
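We seeded human GnRHR-expressing HEK293 cells for 18 hours, loaded them with calcium dye for an hour at 37 C, added test compounds, and recorded fluorescence intensity kinetically for three minutes.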

Test [2] has as its target KiSS-1 receptor (Homo sapiens) (UniProt Q969F8). The test is described as follows: Human kisspeptin (KISS1R) small molecule agonists, calcium flux assay in KISS1R-HEK293 cells (AID 1920064; active means well fitted activation curve with a large enough effect in the repeat runs). An outline of the steps: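 Kinetic calcium assay, 1 s sampling over 3 min at Ex/Em 480/540, in HEK293 cells engineered with human KISS1R; compounds delivered in DMSO after 1 h dye loading.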
For orientation: Calcium assays in cells follow changes in intracellular calcium, usually with a dye or a luminescent sensor.

Test [3] in a line: G protein-coupled receptor (GPCR) small molecule agonists, calcium flux assay: HEK293 wild type cell line counter screen (AID 1920065). An outline of the steps: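 Calcium-sensitive dye, loaded 1 h at 37 C into cells cultured 18 h, reports compound-evoked calcium release as fluorescence (Ex/Em 480/540), measured over 3 min. Agonist mode; 15-point titrations, triplicate.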
Test [4] can be described thus: p53 small molecule agonists, cell-based qHTS assay with human liver microsomes: qHTS cell viability counter screen (AID 1963579). Further: nearly all actives have a fitted effect of over 45% in size. Further: potency means the concentration at half of the fitted maximal effect. In outline: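 Viability of p53RE-bla cells is measured as CellTiter-Glo luminescence following a 16 h, 37 C incubation with compound, liver microsomes from human donors and NADPH.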
A short description of test [5]: p53 small molecule agonists, cell-based qHTS assay with rat liver microsomes: qHTS cell viability counter screen (AID 1963580). Further: nearly all actives have a fitted effect of over 45% in size. Further: potency means the concentration at half of the fitted maximal effect. In outline: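 Intracellular ATP, by CellTiter-Glo luminescence, defines viability. HCT-116 p53RE-bla cells, 4,000 per well, were compound-treated in the presence of rat liver microsomes and NADPH for 16 h at 37 C.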
Test [6] addresses 5-hydroxytryptamine receptor 2A (Homo sapiens) (UniProt P28223). Nature of the test: 5-hydroxytryptamine receptor 2A (HTR2A) small molecule antagonists, cell-based qHTS assay (AID 1963586). Further: nearly all actives have a fitted effect of over 45% in size. An outline of the steps:
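Antagonist-mode intracellular calcium assay: DOI (4 nM) added after 5 min compound pre-incubation at room temperature to dye-loaded HTR2A-CHO cells. Fluorescence followed for 3 min, sampled every second.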

For test [7] the target is unchanged. Nature of the test: 5-hydroxytryptamine receptor 2A (HTR2A) small molecule agonists, cell-based qHTS assay (AID 1963587). Further: nearly all actives have a fitted effect of over 30% in size. An outline of the steps:
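Kinetic calcium-flux fluorescence (2 min, 1 sec intervals) after compound addition in agonist mode. HTR2A-CHO cells were cultured 18 h, then dye-loaded 1 h at 37 C.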
(Quantitative high-throughput screening tests each substance at several concentrations.)

The nature of test [8]: cAMP Responsive Elements (CRE) small molecule antagonists, cell-based qHTS assay (AID 1963591; active means well fitted inhibition curve with a large enough effect in the signal ratio in the repeat runs, not every such curve was filed as active; the % refers to the signal ratio; further: potency means the concentration at half of the fitted maximal effect). An outline of the steps: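 HEK293T cells carrying a CRE-driven beta-lactamase reporter receive compound and NKH477 (0.25 uM final) for 3 h. Fluorescence from LiveBLAzer B/G FRET substrate is read after 2 h at room temperature.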
The target in test [9] is D(2) dopamine receptor (Homo sapiens) (UniProt P14416). Nature of the test: Dopamine D2 receptor (DRD2) small molecule agonists, cell-based qHTS assay (AID 1963594). Further: nearly all actives have a fitted effect of over 35% in size. In outline: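 cAMP accumulation in DRD2-HEK293 cells measured by HTRF after 1 h detection; compounds added 10 min before NKH477 (200nM […]) forskolin-analogue stimulation, 30 min at room temperature, with Ro20-1724 present at 0.1 mM final.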
Sequence of D(2) dopamine receptor (Homo sapiens) (P14416 whole entry, looked up): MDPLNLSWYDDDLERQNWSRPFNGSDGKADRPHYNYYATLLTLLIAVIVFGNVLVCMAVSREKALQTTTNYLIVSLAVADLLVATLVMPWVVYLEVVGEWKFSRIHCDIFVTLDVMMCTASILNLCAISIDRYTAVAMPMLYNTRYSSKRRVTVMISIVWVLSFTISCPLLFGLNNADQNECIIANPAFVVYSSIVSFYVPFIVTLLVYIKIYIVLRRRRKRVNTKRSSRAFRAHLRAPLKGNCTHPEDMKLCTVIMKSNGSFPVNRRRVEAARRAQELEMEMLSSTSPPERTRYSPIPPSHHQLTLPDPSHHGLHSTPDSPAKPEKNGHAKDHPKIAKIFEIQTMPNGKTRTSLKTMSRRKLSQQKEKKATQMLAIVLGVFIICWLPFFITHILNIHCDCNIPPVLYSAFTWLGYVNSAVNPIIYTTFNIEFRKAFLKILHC

Test [10] shares this target. Nature of the test: Dopamine D2 receptor (DRD2) small molecule antagonists, cell-based qHTS assay (AID 1963595; active means well fitted inhibition curve with a large enough effect in the signal ratio in the repeat runs, with a control signal flat; the % refers to the signal ratio). In outline: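 Human DRD2 antagonist qHTS measuring cAMP by HTRF. The cells are exposed to compound for 10 min, then to NKH477 (200 nM) and quinpirole (12 nM) for 30 min at RT, with Ro20-1724 (0.1 mM) present throughout.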
A short description of test [11]: p53 small molecule agonists, cell-based qHTS assay: qHTS cell viability counter screen (AID 1963581). Further: nearly all actives have a fitted effect of over 45% in size. Further: potency means the concentration at half of the fitted maximal effect. In outline: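 Following 5 h attachment, HCT-116 p53RE-bla cells took up compound for 16 h at 37 C; the reporter was read with B/G FRET substrate (2 h RT), and viability then via CellTiter-Glo ATP luminescence.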
Test [12] concerns the target Beta-2 adrenergic receptor (Homo sapiens) (UniProt P07550). The test is described as follows: Adrenergic beta2 receptor (ADRB2) small molecule antagonists, cell-based qHTS assay (AID 1963592). Further: nearly all actives have a fitted effect of over 50% in size. Further: potency means the concentration at half of the fitted maximal effect. An outline of the steps:
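Cells (CHO, stable ADRB2 overexpression) incubated 18-20hr at 37C; compounds added from DMSO; agonist mix (1nM isoproterenol, 100uM IBMX, 25uM Ro-20-1724) added; 0.5hr RT; d2-cAMP and anti-cAMP-cryptate added; 1hr RT; 665/615 nm read.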

Test [13] shares this target. The test is described as follows: Adrenergic beta2 receptor (ADRB2) small molecule agonists, cell-based qHTS assay (AID 1963593).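 Further: CHO cells stably overexpressing human ADRB2.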 In outline:
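CHO cells stably over-expressing ADRB2 were plated overnight at 37C, then dosed with compounds plus a stimulation mix containing 100uM IBMX and 25uM Ro-20-1724 for 0.5hr at room temperature. cAMP was measured by HTRF competition, 1hr.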

A short description of test [14]: p53 small molecule agonists, cell-based qHTS assay with rat liver microsomes (AID 1963578). In outline:
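Quantitative HTS of the Tox21 10K library: p53RE-bla cells, rat liver microsomes plus NADPH at 0.5 mg/mL final each, 16 h at 37 C, beta-lactamase fluorescence detection.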

In test [15] the target is Muscarinic acetylcholine receptor M1 (Homo sapiens) (UniProt P11229). Nature of the test: Cholinergic receptor muscarinic 1 (CHRM1) small molecule antagonists, cell-based qHTS assay (AID 1963588). Further: nearly all actives have a fitted effect of over 40% in size. Further: potency means the concentration at half of the fitted maximal effect. An outline of the steps: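 CHRM1-CHO calcium-flux assay, antagonist mode. Cells were seeded 18 h, dye-loaded 1 h at 37 C and given compound for 5 min at RT, then acetylcholine was added at 50nM. FDSS fluorescence was read 3 min; 15 concentrations, three runs.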
Sequence of Muscarinic acetylcholine receptor M1 (Homo sapiens) (P11229 whole entry, looked up): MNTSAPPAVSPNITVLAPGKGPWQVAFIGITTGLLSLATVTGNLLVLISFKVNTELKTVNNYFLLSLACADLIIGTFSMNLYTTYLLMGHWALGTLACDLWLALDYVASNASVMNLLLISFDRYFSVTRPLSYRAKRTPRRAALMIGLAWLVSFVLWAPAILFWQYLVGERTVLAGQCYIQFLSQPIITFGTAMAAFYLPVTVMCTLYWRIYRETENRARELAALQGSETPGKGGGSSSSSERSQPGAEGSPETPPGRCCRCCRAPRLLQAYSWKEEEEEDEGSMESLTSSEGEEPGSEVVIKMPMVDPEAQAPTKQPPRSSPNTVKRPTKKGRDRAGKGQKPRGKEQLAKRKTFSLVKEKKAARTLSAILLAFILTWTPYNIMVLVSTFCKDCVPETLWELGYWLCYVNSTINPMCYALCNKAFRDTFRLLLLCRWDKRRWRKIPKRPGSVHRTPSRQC

For test [16] the target is unchanged. Nature of the test: Cholinergic receptor muscarinic 1 (CHRM1) small molecule agonists, cell-based qHTS assay (AID 1963589). Further: nearly all actives have a fitted effect of over 35% in size. In outline:
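Measures agonist-induced intracellular calcium rise. Stable human CHRM1 CHO line, 1 h dye load at 37 C, compounds from DMSO, kinetic fluorescence read.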

A short description of test [17]: cAMP Responsive Elements (CRE) small molecule agonists, cell-based qHTS assay (AID 1963590). In outline:
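A CRE-responsive beta-lactamase reporter in HEK 293T cells was used. Treatment ran 3 h at 37 C; detection used LiveBLAzer B/G FRET substrate for 2 h at room temperature.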

Test [18] is described as follows: p53 small molecule agonists, cell-based qHTS assay (AID 1963582; active means well fitted activation curve with a large enough effect in the signal ratio in the repeat runs, not every such curve was filed as active; the % refers to the signal ratio). An outline of the steps:
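In this cell-based concentration-response screen, a p53 response element drives beta-lactamase; cells received DMSO-borne compounds after 5 h culture and were incubated a further 16 h before FRET substrate development.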

The nature of test [19]: p53 small molecule agonists, cell-based qHTS assay with human liver microsomes (AID 1963577).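 Further: p53 response element beta-lactamase reporter cells with liver microsomes plus NADPH.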 In outline:
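HLM-supplemented p53RE-bla reporter assay: 16 h compound exposure at 37 C, microsomes and NADPH each 0.5 mg/mL final, read by fluorescence intensity.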

Several values for one entry are separate records, joined by “and”; a condition that tells them apart may be missing. Identical values can stand only once. Results filed as inconclusive are left out. Activity calls are given as the source filed them. Unless noted, the call rests on the fitted dose curve.

Sequence of Beta-2 adrenergic receptor (Homo sapiens) (P07550 whole entry, looked up): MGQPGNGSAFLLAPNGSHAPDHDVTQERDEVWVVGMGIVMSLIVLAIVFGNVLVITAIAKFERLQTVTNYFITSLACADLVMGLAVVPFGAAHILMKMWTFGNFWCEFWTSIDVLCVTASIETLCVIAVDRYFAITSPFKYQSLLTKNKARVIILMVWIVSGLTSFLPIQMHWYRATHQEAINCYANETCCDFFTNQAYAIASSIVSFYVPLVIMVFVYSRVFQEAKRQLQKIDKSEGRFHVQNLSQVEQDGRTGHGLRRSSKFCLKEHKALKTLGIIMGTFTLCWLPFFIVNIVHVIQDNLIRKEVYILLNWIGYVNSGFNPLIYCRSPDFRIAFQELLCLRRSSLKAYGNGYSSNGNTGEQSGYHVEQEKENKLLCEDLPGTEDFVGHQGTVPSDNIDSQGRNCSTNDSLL
Sequence of 5-hydroxytryptamine receptor 2A (Homo sapiens) (P28223 whole entry, looked up): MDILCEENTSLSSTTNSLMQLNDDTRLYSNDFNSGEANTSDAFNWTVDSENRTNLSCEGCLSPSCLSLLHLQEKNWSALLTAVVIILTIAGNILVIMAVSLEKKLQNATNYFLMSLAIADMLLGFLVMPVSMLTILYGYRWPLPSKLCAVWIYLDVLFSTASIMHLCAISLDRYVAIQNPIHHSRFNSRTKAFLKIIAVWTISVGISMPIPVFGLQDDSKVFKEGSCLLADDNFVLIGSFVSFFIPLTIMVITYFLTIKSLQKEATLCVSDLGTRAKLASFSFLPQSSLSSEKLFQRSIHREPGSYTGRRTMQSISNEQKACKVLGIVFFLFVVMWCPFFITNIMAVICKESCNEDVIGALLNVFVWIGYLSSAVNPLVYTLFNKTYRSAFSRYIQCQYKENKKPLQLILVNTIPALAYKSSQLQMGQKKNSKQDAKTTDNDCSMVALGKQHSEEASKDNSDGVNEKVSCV
Sequence of Gonadotropin-releasing hormone receptor (Homo sapiens) (P30968 whole entry, looked up): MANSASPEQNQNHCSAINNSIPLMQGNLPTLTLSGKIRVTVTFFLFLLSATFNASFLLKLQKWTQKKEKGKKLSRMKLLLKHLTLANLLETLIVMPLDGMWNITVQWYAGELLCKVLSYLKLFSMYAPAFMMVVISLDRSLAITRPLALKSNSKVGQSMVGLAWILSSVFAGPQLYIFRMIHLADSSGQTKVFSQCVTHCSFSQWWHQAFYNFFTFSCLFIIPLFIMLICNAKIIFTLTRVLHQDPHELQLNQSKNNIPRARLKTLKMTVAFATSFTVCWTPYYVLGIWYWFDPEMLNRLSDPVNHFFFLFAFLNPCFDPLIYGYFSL
Sequence of KiSS-1 receptor (Homo sapiens) (Q969F8 whole entry, looked up): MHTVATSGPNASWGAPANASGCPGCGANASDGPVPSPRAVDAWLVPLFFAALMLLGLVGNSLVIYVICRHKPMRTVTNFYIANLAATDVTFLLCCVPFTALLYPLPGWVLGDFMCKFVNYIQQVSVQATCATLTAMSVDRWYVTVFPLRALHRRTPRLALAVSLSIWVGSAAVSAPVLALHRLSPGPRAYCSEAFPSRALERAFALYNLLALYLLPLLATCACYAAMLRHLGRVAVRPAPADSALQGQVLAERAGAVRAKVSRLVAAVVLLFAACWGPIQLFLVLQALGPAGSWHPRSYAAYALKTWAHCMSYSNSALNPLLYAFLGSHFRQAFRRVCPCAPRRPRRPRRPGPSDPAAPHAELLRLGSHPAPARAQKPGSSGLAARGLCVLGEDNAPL

For `CCOC(=O)c1nc(C(Cl)(Cl)Cl)n(-c2ccc(Cl)cc2Cl)n1`, the Potency result in test [1], in test [2], in test [3], in test [4], in [5] and in test [6] was “inactive” in each case. In addition, the Potency entry in [7], in test [9] and in test [10] was “inactive” throughout. Moreover, the Potency in [8] was 61.1 µM (active).
With `C[C@H]1O[C@@H](O[C@H]2[C@@H](O)C[C@H](O[C@H]3[C@@H](O)C[C@H](O[C@H]4CC[C@@]5(C)[C@H](CC[C@@H]6[C@@H]5C[C@@H](O)[C@]5(C)[C@@H](C7=CC(=O)OC7)CC[C@]65O)C4)O[C@@H]3C)O[C@@H]2C)C[C@H](O)[C@@H]1O`, the Potency result in test [1], in [2], in test [3], in test [12], in test [13] and in test [9] was “inactive” throughout. Moreover, the Potency entry in test [10] was “inactive”. Moreover, the Potency was 0.0903 µM (active) in test [4]; 205 nM (active) and 90.3 nM (active) in test [5]; 102 nM (active) and 90.3 nM (active) in test [11].
On to `c1ccc(C(O[C@@H]2CCCN(CCc3ccc4c(c3)OCO4)C2)c2ccccc2)cc1`, for which the Potency result in [1], in test [2], in [3], in test [14], in test [4] and in [5] was “inactive” in each case. Besides, the Potency result in [11], in test [16], in test [9] and in test [10] was “inactive” throughout. Moreover, the Potency in [15] is 0.119 µM (active); in [12], 48.6 µM (active).
For `OCCCCCCCCCCCCBr`, the Potency entry in test [1], in test [2], in test [3], in test [4], in [5] and in test [6] was “inactive” each time. The Potency entry in test [7], in test [15], in [16], in test [8], in test [12] and in test [9] was “inactive” each time. In addition, in [10], the Potency result is “inactive”.
On to `CC(C)c1nc(CN(C)C(=O)N[C@H](C(=O)N[C@@H](Cc2ccccc2)C[C@H](O)[C@H](Cc2ccccc2)NC(=O)OCc2cncs2)C(C)C)cs1`, for which the Potency entry in [1], in [2], in test [3], in [4], in [5] and in test [11] was “inactive” throughout. Moreover, the Potency result in [12] and in test [10] was “inactive” throughout.
For `CO[C@]1(NC(=O)CSC(F)F)C(=O)N2C(C(=O)O)=C(CSc3nnnn3CCO)CO[C@H]21`, the Potency entry in test [1], in test [2], in test [3], in test [14], in test [4] and in [5] was “inactive” throughout. The Potency result in test [11], in [6], in test [7], in test [16], in test [17] and in test [8] was “inactive” each time. Besides, the Potency result in test [12], in [13], in test [9] and in test [10] was “inactive” each time.
On to `CC(C)(C)C1=CC(=O)C=C(C(C)(C)C)C1=O`, for which the Potency result in test [1], in test [2], in test [3], in test [4], in test [5] and in [11] was “inactive” throughout. Also, the Potency result in [6], in test [7], in test [15], in [16], in [12] and in test [9] was “inactive” each time. For the same compound, the Potency entry in test [10] is “inactive”.
For `C#C[C@]1(O)CC[C@H]2[C@@H]3[C@H](C)CC4=C(CCC(=O)C4)[C@H]3CC[C@@]21C`, the Potency result in [1], in test [2], in test [3], in [14], in test [4] and in test [5] was “inactive” in each case. For the same compound, the Potency entry in test [11], in test [18] and in test [10] was “inactive” each time. For the same compound, the Potency in [12] is 23.7 µM (active).
Consider `Nc1ccc([N+](=O)[O-])cc1O`, for which the Potency result in [1], in test [2], in test [3], in test [19], in test [4] and in [18] was “inactive” in each case. The Potency entry in test [6], in [7], in test [15], in test [16] and in [17] was “inactive” throughout.
On to `CC1CCCC1`, for which the Potency result in [1], in test [2], in [3], in test [6], in test [7] and in test [15] was “inactive” in each case. Moreover, the Potency entry in test [16], in [8], in test [12] and in [9] was “inactive” each time.
In the case of `COc1ccc2cc([C@H](C)C(=O)O)ccc2c1`, the Potency result in [1], in test [2], in test [3], in test [11], in test [18] and in [8] was “inactive” each time. Further, the Potency result in test [12], in test [9] and in test [10] was “inactive” throughout.
Turning to `CN(C)CCOC(c1ccccc1)c1ccccc1`, the Potency entry in test [1], in [2], in test [3], in test [11], in test [17] and in test [8] was “inactive” throughout. The Potency entry in test [12], in test [9] and in test [10] was “inactive” each time.
For the compound `ClC(Cl)Cl`, the Potency entry in [1], in test [2], in test [19], in test [14], in test [4] and in test [11] was “inactive” in each case. For the same compound, the Potency entry in test [18], in test [17], in test [8], in [12], in [9] and in [10] was “inactive” throughout.
For the compound `C[N+]1(C)CCC(OC(=O)C(O)(c2ccccc2)C2CCCC2)C1` (stereo unspecified), the Potency result in test [1], in test [2], in [3], in [11], in test [18] and in test [6] was “inactive” in each case. For the same compound, the Potency result in [7], in test [16], in [17], in [8], in [12] and in test [9] was “inactive” in each case. The Potency entry in [10] was “inactive”.
